Coupling enz: inhibits coupling enzyme system, counter-screen for aldolase hits; coupling enzyme system counterscreen, AmpLite Red fluorescence; activity change, negative = inhibition, % at 58.2 µM, hits read low; 290,000 compounds, 0.67% hits; AID 2472; in the data active means activity change below about -30%
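Compounds tested against the coupling enzymes alone at 57.5 uM final; readout was AmpLite Red fluorescence (525/598 nm) after 20 min at RT.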
Gal4-VP16 FLuc: inhibits Gal4-VP16 luciferase reporter, ROR gamma counter-screen | Drosophila S2 Gal4-VP16 UAS-luciferase, luminescence, 20 h | Potency, µM (titrated, usually from 53.6 µM), without a hit: at the top dose activity, negative = inhibition, hits mostly inhibitors | 310,000 compounds, 3.5% hits;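 further: Gal4-VP16 expression switched on by copper sulfate through the metallothionein promoter; potency means the concentration at half of the fitted maximal effect; nearly all actives have a fitted effect of over 50% in size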
TrxR1 substrate: substrates of rat thioredoxin reductase 1 | purified TrxR1 substrate turnover, NADPH consumption readout | Potency, µM (titrated, usually from 114 µM), without a hit: at the highest dose activity change, negative = substrate turnover | 390,000 compounds, 0.01% hits | AID 588456; further: potency means the concentration at half of the fitted maximal effect; nearly all actives have a fitted effect of over 50% in size
Target sequence (O89049 whole entry, looked up): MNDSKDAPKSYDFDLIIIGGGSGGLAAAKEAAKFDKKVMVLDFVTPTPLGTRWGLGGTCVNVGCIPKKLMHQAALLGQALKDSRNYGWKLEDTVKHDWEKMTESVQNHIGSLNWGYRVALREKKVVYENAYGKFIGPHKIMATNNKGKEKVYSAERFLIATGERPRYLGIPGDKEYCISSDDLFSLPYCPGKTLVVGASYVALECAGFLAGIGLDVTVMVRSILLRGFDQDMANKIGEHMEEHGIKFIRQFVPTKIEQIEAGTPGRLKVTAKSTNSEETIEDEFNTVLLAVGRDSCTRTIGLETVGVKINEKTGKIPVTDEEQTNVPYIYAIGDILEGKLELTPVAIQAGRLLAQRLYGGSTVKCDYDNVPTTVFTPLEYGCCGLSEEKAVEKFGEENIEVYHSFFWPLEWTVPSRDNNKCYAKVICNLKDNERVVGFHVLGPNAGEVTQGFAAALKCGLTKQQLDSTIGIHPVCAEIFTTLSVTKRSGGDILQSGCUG
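Rat TrxR1, dispensed at 90 nM, was prereduced with 400 uM NADPH (final) for 5 min at ~22 deg C, then incubated with compound 15 min before 400 uM selenite. A first-read NADPH fluorescence drop versus no-compound background flagged substrates.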
rTrxR1 inhibitor: blocks rat thioredoxin reductase 1 | O89049 | recombinant rTrxR1, NADPH fluorescence consumption, selenite substrate | Potency, µM (titrated, usually from 114 µM), for the others: at the highest dose activity change, negative = inhibition, most hits filed as inhibitors | 390,000 compounds, 1% hits | AID 588453; further: potency means the concentration at half of the fitted maximal effect; nearly all actives have a fitted effect of over 65% in size
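Rat TrxR1 (90 nM in the dispensed reagent) was pre-reduced with 400 uM NADPH for 5 min at room temperature, then incubated with compound for 15 min. After 400 uM selenite was added, NADPH fluorescence (Ex 340/Em 450 nm) was followed for 8 min.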
RORgamma inh: blocks mouse ROR gamma transcriptional activity | P51450 | Drosophila S2 Gal4-RORgamma UAS-luciferase reporter, 20 h | Potency, µM (top dose mostly 53.6 µM), without a hit: top-dose activity change, negative = inhibition, usual class: inhibitors | 310,000 compounds, 5.4% hits; further: potency means the concentration at half of the fitted maximal effect; nearly all actives have a fitted effect of over 60% in size
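ROR gamma transcriptional activity was tracked as Gal4-UAS luciferase output in stably transfected Drosophila Schneider cells, with compound added 1 hr before 700 uM copper sulfate induction and a 20 hr ambient-temperature incubation.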
GALK inhibitor: blocks human galactokinase activity | P51570 | Purified GALK, Kinase-Glo residual ATP luminescence | Potency, µM (top dose mostly 57.5 µM), without a hit: at the top dose activity change, negative = inhibition, hits mostly inhibitors | 270,000 compounds, 0.007% hits; further: potency means the concentration at half of the fitted maximal effect
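5 nM enzyme, 35 uM ATP, 100 uM galactose, 20 mM HEPES pH8.0, 5 mM MgCl2; 1 h RT; residual ATP by Kinase-Glo Plus luminescence, qHTS format.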
An asterisk follows results filed as active; ? = inconclusive; · = no result given; ! = not active in a repeat; [ ] = dose if it differs, or a comment. Rows were chosen to be rich in hits. Some 5.9% of all compounds tested hit in one or more screens of this group. Unless noted, the call rests on the fitted dose curve; in most records, active means well fitted curve in the direction sought with a large enough effect; inconclusive means small, poorly fitted or top-dose-only effect, or another doubt; inactive means no such curve, though single readings can be large; an effect the other way counts as inactive or inconclusive. On the % scale 0 is the no-effect control and ±100 the full control effect.

SMILES | Coupling enz | Gal4-VP16 FLuc | TrxR1 substrate | rTrxR1 inhibitor | RORgamma inh | GALK inhibitor
COc1cccc(-c2csc(N3CCN(C(=S)Nc4cccc(Cl)c4)CC3)n2)c1 | 1 | 18µM* | 2% | -12% | 2.8µM* | -3%
Cc1nc(N2CCOCC2)c2cc(-c3ccccc3)sc2n1 | 0 | -3% | 24% | 4% | 10% | 2%
CC1(C)Cc2c(sc3[nH]c(=S)n(Cc4ccccc4)c(=O)c23)CO1 | 7 | 0.89µM* | -4% | ? | 8% | 1%
CNC(=S)NNc1nncc2ccccc12 | 2 | 4.5µM* | 2%[57.1 µM] | 10%[57.1 µM] | 5µM* | -3%
CCOC(=O)c1c(C)[nH]c(C(=O)N/N=C/c2ccc(OC)c(OC)c2)c1C | · | -7% | 2% | 25% | -34% | -4%
CC1(C)CC(=O)c2cc(OCC(=O)N3CCCCCC3)ccc2O1 | 2 | -2% | 167% | -10% | 34% | 1%
C/C(=N\NC(=S)NC1CCCCC1)c1cccc(C(F)(F)F)c1 | 2 | 2.5µM* | -4% | 6% | ? | -1%
Cc1ccc(C2/C(=C(/O)c3cnn(-c4ccccc4)c3C)C(=O)C(=O)N2CCCN2CCOCC2)o1 (stereo not given) | -5 | 28% | · | · | 8% | 0%
CC(C)OC(=O)CC(=O)c1sc2nc3c(cc2c1N)CN(C)CC3 | -16 | 0% | -1%[57.1 µM] | 20µM* | -22% | 4%
CCNC(=S)N/N=C(\C)c1cccc(C(F)(F)F)c1 | 1 | 4.5µM* | -4%[57.1 µM] | 15%[57.1 µM] | 1.3µM* | 10%
CCc1ccc(OCC(=O)NNC(=O)Cc2ccc(S(=O)(=O)N3CCOCC3)s2)cc1 | · | · | -6% | -1% | · | ·
Cc1c(C(=O)NCc2ccccc2CN2CCCC2)oc2c(F)cccc12 | · | · | -1% | 11% | · | ·
O=C(NNc1nc(-c2ccc(Cl)cc2)cs1)c1ccco1 | 2 | 5µM* | -14% | -10% | 4µM* | 0%
CCc1ccc2c(c1)c1nc(C)sc1n2CC | -21 | 11µM* | -5% | -4% | 10µM* | 3%
CC(C)Oc1ccc(C(=O)NC(=S)N2CCOCC2)cc1 | -1 | 1.3µM* | -13% | -28% | 3.5µM* | -3%
CCOC(=O)c1c(NC(=O)C2=C(C)NC(=S)NC2c2ccc(C)cc2)sc(C)c1C (stereo not given) | 4 | 3.5µM* | 13%[57.1 µM] | 21%[57.1 µM] | 2.8µM* | -1%
CC(=O)c1c(COC(=O)c2cccnc2)nc2ccccc2[n+]1[O-] | 0 | -1% | 4%[57.1 µM] | 0%[57.1 µM] | -28% | 1%
O=C(O)CC(NC(=O)C12CC3CC(CC(C3)C1)C2)c1cccc(Cl)c1 (stereo not given) | 7 | 0% | 0% | 23% | 15% | ·
COc1ccc(C(=O)Nc2cc3c(cc2N2CCCC2)n(C)c(=O)c(=O)n3C)cc1OC | · | · | 61% | -12% | · | ·
CSC1CCCCC1(O)CSc1nc2c(cc1C#N)CCCC2 (stereo not given) | 3 | · | 5% | -1% | -12%[0.365 µM] | 0%
COc1ccccc1C(=O)N1CCN(S(=O)(=O)c2ccccc2)CC1 | 4 | -1% | -3% | -6% | 11µM* | 7%
COc1ccccc1Nc1nc(N)nc(CN2CCCCCC2)n1 | 0 | 23% | 7%[57.1 µM] | 14µM* | -8% | 0%
Cc1sc2cc3c(c(C(=O)c4ccccc4)[n+]2c1C)-c1cccc2cccc-3c12 | -1 | 11µM* | 8%[57.1 µM] | 14%[57.1 µM] | ? | 1%
Cc1c(Br)c(C(=O)NNC(=O)c2ccc(C(C)(C)C)cc2)nn1C | -3 | 17% | -4% | 21% | -6% | ·
CCOc1ccc(NC(=S)N(Cc2ccc(Cl)cc2)Cc2ccco2)cc1 | · | ? | 4% | 19% | 13µM* | 0%
SMILES | Coupling enz | Gal4-VP16 FLuc | TrxR1 substrate | rTrxR1 inhibitor | RORgamma inh | GALK inhibitor
COc1ccc(C)cc1Nc1n[n+](-c2ccccc2)c(-c2ccc(N(C)C)cc2)s1 | 0 | 5.6µM* | 0% | 8.9µM* | 11µM* | ·
COc1ccc2nc(N=Nc3ccc(N(C)C)cc3)sc2c1 | -2 | 1.4µM* | 0%[57.1 µM] | 27%[57.1 µM] | 14µM* | 8%
CCc1nnc(NC(=O)CCC(=O)NC2CCCCCCC2)s1 | · | -1% | -2% | 19% | 2% | -2%
C/C(=N\NC(=O)c1ccccc1)c1nc2ccccc2n1C | -2 | 3.2µM* | 7% | 7% | 1.6µM* | 0%
Cc1cccnc1CCNC(=O)c1ccc(OC2CCN(Cc3ccccn3)CC2)cc1 | · | ? | 0% | ? | 14µM* | -5%
NS(=O)(=O)c1ccc(NC(=S)NC(=O)/C=C/c2ccco2)cc1 | 0 | -5% | -9% | ? | 10%[10 µM] | 2%
CC(C)(C)c1ccc(-c2cc(C(=O)NNC(=O)Nc3ccccc3)c3ccccc3n2)cc1 | -2 | ? | 10%[57.1 µM] | 10% | 1µM* | -1%
COC(=O)CCC(=O)OC1(C)C(=O)C2=CN(c3ccc(OC)cc3)C(c3ccc(OC)cc3)=CC2=C(Br)C1=O (stereo not given) | -10 | · | 0%[57.1 µM] | 7%[57.1 µM] | · | ·
CCCn1c(=S)[nH]c2cc(C(=O)N3CCc4ccccc4C3)ccc2c1=O | 2 | -1% | 8%[57.1 µM] | -4%[57.1 µM] | -10% | 0%
Cc1ccccc1CN1c2ccccc2-c2nc(SCC(=O)c3ccccc3)ncc2S1(=O)=O | · | · | 6%[57.1 µM] | 21%[57.1 µM] | · | ·
Cc1ccc2nc(NC(=O)c3cc(-c4ccco4)nc4ccccc34)sc2c1 | 2 | ? | 31% | -17% | 18µM* | 1%
Cc1ccc(/C=N/NC(=O)c2c(-c3ccccc3)noc2C)c(O)c1 | · | 3.2µM* | · | · | 3.2µM* | -5%
COc1ccc(CN2CSC(=S)N(Cc3ccc(OC)cc3)C2)cc1 | 0 | 18µM* | 0% | 14% | 6.3µM* | ·
COc1ccccc1C(=O)NC(=S)Nc1ccccc1N1CCCC1 | · | ? | · | · | 10µM* | -2%
Cc1cc(/C=N/NC(N)=S)c(C)n1-c1ccc(Cl)c(Cl)c1 | -16 | 3.2µM* | 6%[57.1 µM] | 14%[57.1 µM] | 1.4µM* | 0%
O=c1ncccn1[C@@H]1O[C@H](CO)C(O)[C@@H]1O (stereo not given in full) | 2 | -9% | · | · | -12% | ·
CCC1S/C(=N/N=C/c2ccco2)N(Cc2ccc(F)cc2)C1=O (stereo not given) | -2 | 0% | -4% | 6% | 26% | -2%
COCCCNC(=S)N(Cc1ccccc1)Cc1nc2ccccc2c(=O)[nH]1 | -1 | ? | 15%[57.1 µM] | 21%[57.1 µM] | 16µM* | ·
C/C(=N\NC(=O)c1ccncc1)c1cccc(NC(=O)c2ccc(C(C)(C)C)cc2)c1 | · | 4µM* | -12% | -10% | 4.5µM* | 5%
O=C(NNc1ncc(C(F)(F)F)cc1Cl)c1ccc(Cl)c(Cl)c1 | -1 | ? | -6% | -12% | 11µM* | -1%
Cc1c(C(=O)Nc2ccncc2)sc2nc(-c3ccc(F)cc3)cn12 | -17 | ? | 9%[57.1 µM] | 14%[57.1 µM] | ? | 1%
CC(=O)c1ccc(NC(=S)Nc2ccc(N3CCOCC3)cc2)cc1 | 1 | -10% | 5%[57.1 µM] | 11%[57.1 µM] | -23% | 2%
